According to article PMC4336329 (PLoS ONE, 2015):
Screen size: about 310,000 compounds; about 14,000 (4.5%) showed an effect of 50% or more. The effect is printed as a negative number. Many of the other results were omitted from the sample, so strong results are more common in it than they were.

The compounds below were run against human ether-à-go-go-related gene (hERG) potassium channel (human, UniProt Q12809) (assay: primary screen, population patch clamp on CHO cells stably expressing hERG; higher = less effect of the substance).
Chain of human ether-à-go-go-related gene (hERG) potassium channel (Q12809 whole entry, looked up): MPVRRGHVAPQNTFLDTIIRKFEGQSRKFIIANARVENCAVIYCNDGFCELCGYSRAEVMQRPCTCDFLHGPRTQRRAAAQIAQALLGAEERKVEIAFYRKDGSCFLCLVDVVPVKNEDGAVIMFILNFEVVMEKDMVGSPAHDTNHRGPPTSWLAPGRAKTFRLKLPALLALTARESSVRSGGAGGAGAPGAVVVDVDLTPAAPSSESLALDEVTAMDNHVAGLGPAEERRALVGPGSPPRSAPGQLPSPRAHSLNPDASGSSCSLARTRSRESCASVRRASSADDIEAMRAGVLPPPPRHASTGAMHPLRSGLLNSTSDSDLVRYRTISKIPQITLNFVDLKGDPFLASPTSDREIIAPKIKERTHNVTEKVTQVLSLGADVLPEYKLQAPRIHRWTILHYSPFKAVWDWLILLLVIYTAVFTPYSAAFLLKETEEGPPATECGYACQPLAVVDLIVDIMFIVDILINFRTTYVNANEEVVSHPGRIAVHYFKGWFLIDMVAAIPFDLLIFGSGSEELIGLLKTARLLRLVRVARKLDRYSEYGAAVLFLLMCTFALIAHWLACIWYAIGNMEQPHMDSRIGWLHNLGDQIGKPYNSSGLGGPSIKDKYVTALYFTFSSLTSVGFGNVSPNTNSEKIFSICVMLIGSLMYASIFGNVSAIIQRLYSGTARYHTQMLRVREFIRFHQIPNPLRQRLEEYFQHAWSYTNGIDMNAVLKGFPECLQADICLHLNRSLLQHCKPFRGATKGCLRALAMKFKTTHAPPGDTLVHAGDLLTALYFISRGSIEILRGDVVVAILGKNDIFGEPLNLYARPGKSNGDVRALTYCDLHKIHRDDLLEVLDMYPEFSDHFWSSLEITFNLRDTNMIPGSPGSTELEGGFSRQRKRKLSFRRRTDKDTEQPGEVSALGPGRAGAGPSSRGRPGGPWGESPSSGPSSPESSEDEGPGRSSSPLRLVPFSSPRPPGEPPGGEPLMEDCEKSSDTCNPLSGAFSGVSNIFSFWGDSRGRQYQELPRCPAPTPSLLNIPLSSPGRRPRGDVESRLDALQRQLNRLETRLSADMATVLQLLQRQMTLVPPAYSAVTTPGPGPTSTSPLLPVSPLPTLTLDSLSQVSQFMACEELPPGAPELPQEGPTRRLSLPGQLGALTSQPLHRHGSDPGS
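Further: peak tail current of the secondary pulse compared with the same well before compound.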

Row | Compound | hERG current change (%, negative = inhibition) at 10uM [%]
1 | COC(=O)c1ccc(Oc2cc(C)nc(Cl)n2)cc1 | 13.9
2 | Cc1nc2ccccn2c1C(=O)NC1CCCCC1 | 1.83
3 | CCOC(=O)C1CCCN(C2=NC(=O)/C(=C/c3ccc(OC)cc3OC)S2)C1 (stereo not drawn) | -52.6
4 | O=C(COC(=O)c1ccccc1F)Nc1cc(S(=O)(=O)N2CCOCC2)ccc1N1CCCC1 | -13.5
5 | CCOC(=O)CCC(=O)c1c(C)oc2ccc(OC)cc12 | -57.2
6 | CC(C)(C)CC(C)(C)NCC(=O)Nc1c2c(nc3ccccc13)CCC2.O=C(O)C(=O)O | -3.35
7 | Cc1c(C(=O)Nc2cc(S(=O)(=O)N3CCOCC3)ccc2N2CCN(C)CC2)oc2ccccc12 | -10.8
8 | CCCNC(=O)C(=O)Nc1ccc2c(c1)N(S(=O)(=O)c1cccs1)CCC2 | -33.6
9 | CN(C)C(CNC(C(=O)Nc1ccc([N+](=O)[O-])cc1Br)c1ccccc1)c1ccccc1 (stereo not drawn) | -66.5
10 | COc1ccc(N2CCN(C(=O)c3cccc(NC(=O)c4ccco4)c3)CC2)cc1 | -43.8
11 | Fc1ccc(Cn2nnnc2CN2CCN(C3CCCCC3)CC2)cc1 | -45.4
12 | CCOc1cc2[nH]c(=S)n(CCCN3CCOCC3)c(=O)c2cc1OCC | -18.5
13 | CC(C)(C)c1ccc(C(=O)N2CCCN(c3ccc([N+](=O)[O-])cn3)CC2)cc1 | -72.3
14 | O=C(NCC1CCCO1)c1c(O)c2cccc3c2n(c1=O)CC3 (stereo not drawn) | 10.4
15 | O=C(NC1CCCC1)C1(c2ccccc2)CCN(S(=O)(=O)c2ccccc2)CC1 | -6.14
16 | O=[N+]([O-])c1ccc(S(=O)(=O)NCCc2cn3ccccc3n2)cc1 | -40.6
17 | OCCNc1nc(Cl)nc(NCc2ccco2)n1 | 8.89
18 | O=[N+]([O-])c1ccc(C(O)CN2CCN(C/C=C/c3ccccc3)CC2)cc1 (stereo not drawn) | -76.9
19 | CCCc1nc(N2CCCC2)c(C#N)c2c1CCCC2 | 4.06
20 | CCOc1ccc(NC(=O)CSc2nc3ccccc3c(=O)n2CCNC(C)=O)cc1 | -6.93
21 | COC(=O)C(C)Oc1cc(C)cc2oc(=O)c3c(c12)CCC3 (stereo not drawn) | -12.7
22 | CNC(=O)C1CCN(S(=O)(=O)c2c(C)noc2/C=C/c2ccccc2F)CC1 | 11.4

Row | Compound | hERG current change (%, negative = inhibition) at 10uM [%]
23 | CC1C(=O)N(Cc2ccccc2F)c2ccccc2N1C(=O)c1c(F)cccc1F (stereo not drawn) | -6.04
24 | CC(NC(=O)c1c(F)cccc1Cl)c1ccc(-n2ccnc2)cc1 (stereo not drawn) | -27
25 | CS(=O)(=O)c1nc(S(=O)(=O)c2ccc(Cl)cc2)c(N2CCOCC2)s1 | 12.1
26 | CCN(CC)P(=O)(c1n(CC)cc[n+]1CC)N(CC)CC.[I-] | 15.1
27 | Cc1ccc(Cn2c(N3CCN(C)CC3)nc3c2c(=O)[nH]c(=O)n3C)cc1 | -14.9
28 | O=C(O)C1OC(C(=O)O)C2C1C(F)(F)C2(F)F (stereo not drawn) | 14.3
29 | COc1ccccc1C(CNC(=O)c1ccc(NS(=O)(=O)c2ccc(F)c(C)c2)cc1)N(C)C (stereo not drawn) | -24.4
30 | CCCCCCn1c(SCC(=O)c2ccccc2)nc2c1c(=O)[nH]c(=O)n2C | -26
31 | COc1ccc(OCCOCCOc2ccc(C)cc2[N+](=O)[O-])cc1 | -22.4
32 | Nc1nc(COC(=O)CCC(=O)c2ccc(Cl)cc2)nc(Nc2ccccc2)n1 | 6.39
33 | O=C1CC(N2CCC(n3c(=O)[nH]c4ccccc43)CC2)C(=O)N1c1ccc(F)cc1 (stereo not drawn) | -7.5
34 | CN(C)[C@@H]1C(=O)C(C(N)=O)=C(O)[C@@]2(O)C(=O)C3=C(O)c4c(O)cccc4[C@@](C)(O)C3[C@H](O)C12.Cl (stereo partly drawn) | -1.22
35 | CCO[C@@H]1OC(C(=O)O)=C[C@H](c2cn(C(C)=O)c3ccccc23)[C@H]1CCCO | 13.7
36 | Cl.O=c1[nH]c2ccccc2n1CCCN1CCCCC1 | 16.5
37 | CC1CCN(C(=O)C2CCN(CCCc3ccccc3)CC2)CC1.O=C(O)C(=O)O | -62.3
38 | COc1ccccc1C(=O)Nc1ccnn1C1CCN(CCCC2CCCC2)CC1 | -85.1
39 | CSc1nc(N(C)NC(=O)c2ccc(Cl)cc2)c2ccccc2n1 | 2.16
40 | COc1ccc(N(C(=O)c2ccc(Cl)cc2)C2=CC3CCC(C2)N3C)cc1.Cl (stereo not drawn) | -82
41 | Cc1ccc(NC(=O)C2CCN(S(=O)(=O)c3ccc4c(c3)CCCC(=O)N4)CC2)c(Br)c1 | -5.9
42 | COc1ccc(-c2cc(C(=O)Nc3cccnc3Cl)no2)cc1OC | 16.6
43 | CC(=O)Nc1ccc(NC(=O)CSc2nnc(-c3ccco3)n2Cc2ccco2)cc1 | -1.79
44 | CCn1c(CC(=O)Nc2cccc(OC)c2)nnc1SCC(=O)Nc1nccs1 | -2.39

Row | Compound | hERG current change (%, negative = inhibition) at 10uM [%]
45 | CCOC(=O)N1CCN(Cc2cn[nH]c2-c2cc3ccccc3o2)CC1 | -34.4
46 | Cc1nc2c(C)cccn2c(=O)c1NC(=O)COc1ccccc1 | -12.1
47 | CN(C)CCCNc1ccc(S(N)(=O)=O)cc1[N+](=O)[O-] | -13.1
48 | COc1cccc(CN(C)CC(=O)NCc2ccc(F)cc2)c1OC | 6.98
49 | Cc1cccc2cc(CN(CCN3CCCC3)C(=O)NC3CCCCC3)c(=O)[nH]c12 | -57
50 | NS(=O)(=O)c1ccc(CCNC(=O)CNCCc2ccccc2)cc1 | 16.2
51 | Cc1ccc(-n2c3c(c(O)c(-c4ccccc4)c2=O)C(=O)CC(C)(C)C3)cc1 | -55.2
52 | O=C1C2CCCN2C(=O)N1CCCN1CCN(c2cccc(Cl)c2)CC1 (stereo not drawn) | -2.8
53 | COc1ccc(OCC(=O)N(Cc2cccs2)C2CCS(=O)(=O)C2)cc1 (stereo not drawn) | -6.75
54 | O=C(Nc1cccnc1Cl)c1ccc(S(=O)(=O)N2CCCCCC2)cc1 | -8.39
55 | CCCCc1cc(=O)oc2cc(OCC(=O)NC3CCN(Cc4ccccc4)CC3)ccc12 | -61.1
56 | NC(=O)c1cc(S(=O)(=O)Nc2cccc(Cl)c2)cs1 | -61.2
57 | Cc1c(C)c2ccc(OCC(=O)NC3CCN(Cc4ccccc4)CC3)c(C)c2oc1=O | -42.7
58 | O=C(CCN1C(=O)c2ccccc2C1=O)OCN1C(=O)c2ccccc2C1=O | -11.5
59 | Cn1cccc1-c1nc2ccc([N+](=O)[O-])cc2[nH]1 | 4.4
60 | O=c1nc2ccccc2c2n1CC(CN1CCN(C(c3ccccc3)c3ccccc3)CC1)N2 (stereo not drawn) | -81.4
61 | CN(C)CCCNC(=O)c1cc2c3ccccc3n(C)c2s1 | -40.1
62 | COc1ccc(CCNC(=O)C2CCN(C(=O)c3ccc(F)cc3)CC2)cc1 | 10.2
63 | COc1cccc(NC(=O)CCN2C(=O)c3cccc([N+](=O)[O-])c3C2=O)c1 | -3.85
64 | CCOc1ccc(CCNC(=O)COC(=O)c2ccc(OC)c(OC)c2OC)cc1OCC | 12.2
65 | CN1CCC(Oc2ccc(Sc3ccccc3)cc2)CC1.Cl | -67
66 | O=C(OCC(=O)N1CCN(C(=O)c2ccco2)CC1)c1ccc(Cl)cc1 | -38.7

Row | Compound | hERG current change (%, negative = inhibition) at 10uM [%]
67 | C/C(=N\O)C1(C)N(O)C(C)(C)C(c2ccco2)=[N+]1[O-] (stereo not drawn) | 22.2
68 | COc1cc2c(cc1OC)CN(C(=O)CCNS(=O)(=O)c1ccc(Br)cc1)CC2 | -36.8
69 | CCOC(=O)C1CCCN(C(=O)c2cccc(N3C(=O)c4ccccc4C3=O)c2)C1 (stereo not drawn) | -18.4
70 | O=C(Nc1cc(C(F)(F)F)ccc1N1CCOCC1)c1cn2ccccc2n1 | -2.98
71 | CCc1nc(N[C@@H](Cc2c[nH]c3ccccc23)C(=O)O)c2oc3ccccc3c2n1 | 8.39
72 | COc1ccc(CC(=O)NCc2nnc(SCc3ccc([N+](=O)[O-])cc3)n2C)cc1 | -63.6
73 | COc1cc2c(cc1OC)CN(c1nc(CN3CCCC3)nc3sc(C)c(C)c13)CC2 | -75.6
74 | O=C(CCN1C(=O)/C(=C/c2ccccc2F)SC1=S)NCCCn1ccnc1 | -38.1
75 | O=C(c1ccco1)N1CCCSC1=Nc1ccccc1 | 12
76 | O=C1O/C(=C/c2ccccc2)c2ccccc21 | -3.12
77 | O=C(NCc1ccncc1)c1ccccc1Nc1ccc(SC(F)F)cc1 | -63.9
78 | CC(C)(C)c1ccc(-c2nc(C#N)c(N3CCC(C(N)=O)CC3)o2)cc1 | -63.3
79 | CCOc1ccc(NC(=O)CSc2nnc(-c3ccccc3)n2N)cc1 | 6.02
80 | CN1CCC(Oc2ccccc2Sc2ccc(C(F)(F)F)cc2)CC1.O=C(O)C(=O)O | -63.2
81 | O=C(COC(=O)CCCN1C(=O)c2ccccc2C1=O)Nc1ncc(Cl)cc1Cl | -9.74
82 | CN(Cc1nc2ccc(F)cc2[nH]1)Cc1c(C(=O)N(C)C)nc2ccc(Cl)cn12 | -43.3
83 | CCCC(=O)NC(=S)Nc1cccc(NC(=O)c2ccc(Cl)cc2Cl)c1 | 11.6
84 | O=C(c1cccc(NS(=O)(=O)c2cccc(F)c2)c1)N1CCN(c2ccccc2)CC1 | -8.41
85 | COc1ccc(NC(=O)c2c(C)nn(-c3ccccc3)c2Cl)cc1 | 20.4
86 | COC(=O)c1ccc(-c2noc(CN(C)CC3CCCCO3)n2)cc1 (stereo not drawn) | 11.3
87 | COc1ccc(C(=O)Nc2cc(Cl)ccc2Cl)c(OC)n1 | -5.79
